# From PubChem BioAssay (NCATS)
# Results filed as inconclusive are left out. Active and inactive are the calls of the source. Calls follow the shape of the full dose curve. Positions of bridges follow the written chain, without caps; N, C: chain ends. Non-standard residues stand in square brackets, D forms with d. Residues, ends and D or L forms follow the SMILES beside them. Groups on a side chain read outwards from the residue. *: point of attachment. Phg(4-OMe) = COc1ccc([C@H](N)C(=O)O)cc1; d(aIle) = CC[C@H](C)[C@@H](N)C(=O)O; d(aThr) = C[C@@H](O)[C@@H](N)C(=O)O; NMeF = CN[C@@H](Cc1ccccc1)C(=O)O; Isobutyryl = CC(C)C(=O)*
# Test: qHTS for inhibitors of Rabies Virus screened against the NCATS CANVASS Library (AID 1347402)
# Conditions: Rabies virus infection cell assay; series mostly up to 45.9 µM
row,Structure (SMILES),outcome
1,CC[C@H](C)[C@H]1NC(=O)[C@@H](NC(=O)C(C)C)[C@@H](C)OC(=O)[C@H](COC(=O)CNC(C)=O)NC(=O)[C@@H]([C@@H](C)O)NC(=O)[C@H](Cc2ccccc2)N(C)C(=O)[C@H](c2ccc(OC)cc2)NC1=O (Isobutyryl-T[d(aIle)][Phg(4-OMe)][NMeF][d(aThr)]S([Gly-Ac]); ester 1-C),inactive
2,C=C(C)[C@@H]1CC[C@]2(C)CC[C@]3(C)[C@H](CC[C@@H]4[C@@]5(C)CC[C@H](O)C(C)(C)[C@@H]5CC[C@]43C)[C@@H]12,inactive
3,C=CC(CCCCC)C1C(=O)NC(=O)C1C(=O)C1C2C(C)CC(C(=O)O)CC2CC1(O)C(=O)/C=C/C (stereo unspecified),inactive
4,CCCCCCC[C@@H](C/C=C/CCC(=O)NCCc1c[nH]c2ccccc12)OC,inactive
5,C=C1C[C@@]23C=CC(=O)[C@@](C)(CCC(=O)Nc4c(O)ccc(C(=O)O)c4O)C2C[C@@H]1CC3 (stereo partly specified),inactive
6,COc1ccc([C@@H]2c3cc4c(cc3C(=O)C(C)C2C)OCO4)cc1OC (stereo partly specified),inactive
7,C1=C2CCCN[C@@H]2[C@@H]2CCN3CCCC[C@@H]3[C@H](C1)C2,inactive
8,CN1CC[C@@]2([C@@]34CCN(C)[C@@H]3Nc3ccccc34)c3ccccc3N[C@@H]12,inactive
9,O=C1CCC(=O)N(O)CCCCCNC(=O)CCC(=O)N(O)CCCCCNC(=O)CCC(=O)N(O)CCCCCN1,inactive
10,CC[C@@H]1C[C@@]2(CC)OC(=O)[C@@]3(CC)OC(=O)[C@@H]1[C@@H]23,inactive
11,C/C1=C\CC(=O)/C=C/C=C\c2csc(n2)[C@@H](C)NC(=O)C[C@@](S)([C@@H](C)C(=O)O)CC1,inactive
